{"source": "the supplement of paper PMC8728848", "binders": {"B1": {"name": "Tap1 (Sordaria macrospora), Q50IV4 (protein)", "chain": "MSHHHHHHHHYTLHLRLINDTSDTLTLVEQTSWWGKNTIWSQVRSTGVHVLSMAASGSSGMLRFQTSKGDFFAVAVGVHNYKRWCDVLVDTADEAPLTKLHPKYYDDKDAKYQALWAQASEFEAKSKSGKTVRIKFYQADGNVLRATVEYL"}}, "assay_in_all_cases": "glycan array binding signal (z-score within array); higher = stronger binding", "settings_in_all_cases": "glycan notation: IUPAC condensed, linker removed", "key": {"Fuc(a1-2)Gal(b1-3)GalNAc": {"target": "Fuc(a1-2)Gal(b1-3)GalNAc", "summary_of_the_method": "(§1)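 Glycan array data were curated from 3228 arrays in the Consortium for Functional Glycomics database and kept only where the protein sequence was available. Glycan names were converted to IUPAC-condensed notation, and columns mapping to the same glycan were averaged. The binding signal is a within-array Z-score, averaged across arrays of the same protein sequence at different concentrations or buffers and across linkers. Negative Z-scores can be read as non-binding.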"}, "[1]": {"target": "Fuc(a1-2)[Gal(a1-3)]Gal(b1-4)Glc", "summary_of_the_method": "as §1"}, "[2]": {"target": "Fuc(a1-2)[Gal(a1-3)]Gal(b1-4)GlcNAc(b1-2)Man(a1-3)[Fuc(a1-2)[Gal(a1-3)]Gal(b1-4)GlcNAc(b1-2)Man(a1-6)]Man(b1-4)GlcNAc(b1-4)GlcNAc", "summary_of_the_method": "as §1"}, "[3]": {"target": "Fuc(a1-2)[Gal(a1-4)]Gal(b1-4)GlcNAc", "summary_of_the_method": "as §1"}, "[4]": {"target": "Fuc(a1-2)[GalNAc(a1-3)]Gal(b1-3)GalNAc(a1-3)[Fuc(a1-2)]Gal(b1-4)GlcNAc", "summary_of_the_method": "as §1"}, "[5]": {"target": "Gal(a1-4)Gal(b1-3)GlcNAc(b1-2)Man(a1-3)[Gal(a1-4)Gal(b1-3)GlcNAc(b1-2)Man(a1-6)]Man(b1-4)GlcNAc(b1-4)GlcNAc", "summary_of_the_method": "as §1"}, "Gal(a1-6)Glc": {"target": "Gal(a1-6)Glc", "summary_of_the_method": "as §1"}, "Gal(b1-2)Gal": {"target": "Gal(b1-2)Gal", "summary_of_the_method": "as §1"}, "[6]": {"target": "Gal(b1-3)Gal(b1-4)GlcNAc(b1-2)Man(a1-3)[Gal(b1-3)Gal(b1-4)GlcNAc(b1-2)Man(a1-6)]Man(b1-4)GlcNAc(b1-4)GlcNAc", "summary_of_the_method": "as §1"}, "Gal(b1-3)GalNAc": {"target": "Gal(b1-3)GalNAc", "summary_of_the_method": "as §1"}, "[7]": {"target": "Gal(b1-3)GlcNAc(b1-2)[Gal(b1-3)GlcNAc(b1-6)]Man(a1-6)[Gal(b1-3)GlcNAc(b1-2)Man(a1-3)]Man(b1-4)GlcNAc(b1-4)GlcNAc", "summary_of_the_method": "as §1"}, "[8]": {"target": "Gal(b1-3)GlcNAc(b1-3)Gal(b1-4)Glc", "summary_of_the_method": "as §1"}, "[9]": {"target": "Gal(b1-3)[Neu5Ac(a2-6)]GalNAc", "summary_of_the_method": "as §1"}, "[10]": {"target": "Gal(b1-3)[Neu5Ac(b2-6)]GalNAc", "summary_of_the_method": "as §1"}, "Gal(b1-4)GlcNAc": {"target": "Gal(b1-4)GlcNAc", "summary_of_the_method": "as §1"}, "[11]": {"target": "Gal(b1-4)GlcNAc(b1-3)Gal(b1-4)Glc", "summary_of_the_method": "as §1"}, "[12]": {"target": "Gal(b1-4)GlcNAc(b1-3)[Gal(b1-4)GlcNAc(b1-6)]Gal(b1-4)GlcNAc", "summary_of_the_method": "as §1"}, "[13]": {"target": "Gal(b1-4)GlcNAc(b1-6)Gal(b1-4)GlcNAc", "summary_of_the_method": "as §1"}, "Gal3S(b1-3)GalNAc": {"target": "Gal3S(b1-3)GalNAc", "summary_of_the_method": "as §1"}, "[14]": {"target": "GlcNAc(a1-4)Gal(b1-4)GalNAc", "summary_of_the_method": "as §1"}, "[15]": {"target": "GlcNAc(a1-4)Gal(b1-4)GlcNAc(b1-3)Gal(b1-4)Glc", "summary_of_the_method": "as §1"}, "[16]": {"target": "GlcNAc(b1-2)Gal(b1-3)GalNAc", "summary_of_the_method": "as §1"}, "[17]": {"target": "GlcNAc(b1-3)Gal(b1-3)GalNAc", "summary_of_the_method": "as §1"}, "GlcNAc(b1-3)GalNAc": {"target": "GlcNAc(b1-3)GalNAc", "summary_of_the_method": "as §1"}, "Kdn(a2-3)Gal(b1-3)GalNAc": {"target": "Kdn(a2-3)Gal(b1-3)GalNAc", "summary_of_the_method": "as §1"}, "Neu5Ac(a2-3)Gal": {"target": "Neu5Ac(a2-3)Gal", "summary_of_the_method": "as §1"}, "[18]": {"target": "Neu5Ac(a2-3)Gal(b1-3)GalNAc", "summary_of_the_method": "as §1"}, "[19]": {"target": "Neu5Ac(a2-3)Gal(b1-3)GalNAc(b1-4)[Neu5Ac(a2-8)Neu5Ac(a2-3)]Gal(b1-4)Glc", "summary_of_the_method": "as §1"}, "[20]": {"target": "Neu5Ac(a2-3)Gal(b1-4)GlcNAc", "summary_of_the_method": "as §1"}, "[21]": {"target": "Neu5Ac(a2-3)Gal(b1-4)GlcNAc(b1-6)[Neu5Ac(a2-3)Gal(b1-3)]GalNAc", "summary_of_the_method": "as §1"}, "[22]": {"target": "Neu5Ac(a2-3)Gal(b1-4)[Fuc(a1-3)]GlcNAc(b1-3)Gal(b1-4)GlcNAc", "summary_of_the_method": "as §1"}, "[23]": {"target": "Neu5Ac(a2-3)GalNAc(b1-4)GlcNAc", "summary_of_the_method": "as §1"}, "[24]": {"target": "Neu5Ac(a2-6)Gal(b1-4)GlcNAc(b1-3)Gal(b1-4)[Fuc(a1-3)]GlcNAc(b1-3)Gal(b1-4)[Fuc(a1-3)]GlcNAc", "summary_of_the_method": "as §1"}, "[25]": {"target": "Neu5Gc(a2-3)Gal(b1-3)[Fuc(a1-4)]GlcNAc", "summary_of_the_method": "as §1"}}, "note": "The full list was thinned out, with the strongest signals kept by preference.", "data": [{"binder": "B1", "values": [{"measurement": "glycan array binding signal (z-score)", "setting": "Fuc(a1-2)Gal(b1-3)GalNAc", "value": 2.96}, {"measurement": "glycan array binding signal (z-score)", "setting": "[1]", "value": -0.234}, {"measurement": "glycan array binding signal (z-score)", "setting": "[2]", "value": -0.244}, {"measurement": "glycan array binding signal (z-score)", "setting": "[3]", "value": -0.242}, {"measurement": "glycan array binding signal (z-score)", "setting": "[4]", "value": -0.246}, {"measurement": "glycan array binding signal (z-score)", "setting": "[5]", "value": -0.221}, {"measurement": "glycan array binding signal (z-score)", "setting": "Gal(a1-6)Glc", "value": -0.248}, {"measurement": "glycan array binding signal (z-score)", "setting": "Gal(b1-2)Gal", "value": -0.207}, {"measurement": "glycan array binding signal (z-score)", "setting": "[6]", "value": -0.225}, {"measurement": "glycan array binding signal (z-score)", "setting": "Gal(b1-3)GalNAc", "value": 3.97}, {"measurement": "glycan array binding signal (z-score)", "setting": "[7]", "value": -0.179}, {"measurement": "glycan array binding signal (z-score)", "setting": "[8]", "value": -0.23}, {"measurement": "glycan array binding signal (z-score)", "setting": "[9]", "value": 4.09}, {"measurement": "glycan array binding signal (z-score)", "setting": "[10]", "value": -0.25}, {"measurement": "glycan array binding signal (z-score)", "setting": "Gal(b1-4)GlcNAc", "value": -0.237}, {"measurement": "glycan array binding signal (z-score)", "setting": "[11]", "value": -0.235}, {"measurement": "glycan array binding signal (z-score)", "setting": "[12]", "value": -0.264}, {"measurement": "glycan array binding signal (z-score)", "setting": "[13]", "value": -0.224}, {"measurement": "glycan array binding signal (z-score)", "setting": "Gal3S(b1-3)GalNAc", "value": 5.01}, {"measurement": "glycan array binding signal (z-score)", "setting": "[14]", "value": 0.868}, {"measurement": "glycan array binding signal (z-score)", "setting": "[15]", "value": -0.223}, {"measurement": "glycan array binding signal (z-score)", "setting": "[16]", "value": 2.86}, {"measurement": "glycan array binding signal (z-score)", "setting": "[17]", "value": 2.84}, {"measurement": "glycan array binding signal (z-score)", "setting": "GlcNAc(b1-3)GalNAc", "value": 1.62}, {"measurement": "glycan array binding signal (z-score)", "setting": "Kdn(a2-3)Gal(b1-3)GalNAc", "value": 3.63}, {"measurement": "glycan array binding signal (z-score)", "setting": "Neu5Ac(a2-3)Gal", "value": -0.232}, {"measurement": "glycan array binding signal (z-score)", "setting": "[18]", "value": 4.27}, {"measurement": "glycan array binding signal (z-score)", "setting": "[19]", "value": -0.198}, {"measurement": "glycan array binding signal (z-score)", "setting": "[20]", "value": -0.251}, {"measurement": "glycan array binding signal (z-score)", "setting": "[21]", "value": 1.16}, {"measurement": "glycan array binding signal (z-score)", "setting": "[22]", "value": -0.144}, {"measurement": "glycan array binding signal (z-score)", "setting": "[23]", "value": -0.247}, {"measurement": "glycan array binding signal (z-score)", "setting": "[24]", "value": -0.176}, {"measurement": "glycan array binding signal (z-score)", "setting": "[25]", "value": -0.24}]}]}
